Test results from PubChem BioAssay (NCI).
About 83,000 compounds went through this panel and 20% of them were active in at least one assay; those are over-represented in the sample as a whole.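 Values shown are percent growth following 48 h exposure of cells in 96-well plates to a single concentration of compound; below 10 was considered active.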 Unmarked numbers belong to inactive results. Calls of active or inactive are those of the source.

Key:
Test in all cases: NCI-60 one-dose screen, 48 h (100 = growth as untreated, 0 = no growth, -100 = all killed)
Details in all cases: 10 µM unless noted
SR leukemia = system: SR leukemia
RPMI-8226 leukemia = system: RPMI-8226 leukemia
OVCAR-8 ovarian = system: OVCAR-8 ovarian
OVCAR-5 ovarian = system: OVCAR-5 ovarian
OVCAR-4 ovarian = system: OVCAR-4 ovarian
SK-OV-3 ovarian = system: SK-OV-3 ovarian
IGROV1 ovarian = system: IGROV1 ovarian
OVCAR-3 ovarian = system: OVCAR-3 ovarian
HS 578T breast = system: HS 578T breast
NCI/ADR-RES ovarian = system: NCI/ADR-RES ovarian

SMILES	growth (SR leukemia)	growth (RPMI-8226 leukemia)	growth (OVCAR-8 ovarian)	growth (OVCAR-5 ovarian)	growth (OVCAR-4 ovarian)	growth (SK-OV-3 ovarian)	growth (IGROV1 ovarian)	growth (OVCAR-3 ovarian)	growth (HS 578T breast)	growth (NCI/ADR-RES ovarian)
COc1cc(-n2nc(C(=O)Nc3ccc(C(=O)O)cc3)nc2-c2ccccc2)cc(OC)c1OC	118%	108%	86.3%	86.3%	110%	64.3%	51%	94.4%	97.5%	89.1%
Cc1nc(Nc2cccnc2)sc1C(=O)/C=C/c1ccc(Cl)cc1	6.11% (active)	-4.94% (active)	14.9%	37.3%	82.4%	81.3%	14.9%	7.38% (active)	98.9%	35.4%
CCSc1nnc(NC(=O)COc2ccc(Cl)cc2C)s1	43.4%	94.6%	100%	96.2%	107%	93.5%	-17.9% (active)	94.8%	101%	106%
O=C(Nc1ccc(Cl)cc1)c1cc(-c2ccc(F)cc2)c2sc(=O)[nH]c2n1	16.6%	10.9%	13%	72.2%	-0.62% (active)	0.427% (active)	29.3%	14%	29.4%	3.43% (active)
Cc1ccc(C2=NN(c3ccc(S(N)(=O)=O)cc3)C(c3cn(-c4ccccc4)nc3-c3ccccc3)C2)cc1 (stereo not given)	11.7%	39.7%	86.3%	115%	105%	93.4%	88.5%	56.1%	96.6%	90.6%
Nc1nc(N)c2nc(CNc3ccc(C(=O)CC(CCC(=O)O)C(=O)O)cc3)cnc2n1 (stereo not given)	28.6%	58.3%	14.8%	53.1%	79.9%	52%	-58.5% (active)	49.8%	82.4%	25.6%
Cc1ccc(S(=O)(=O)OC2COCOC2C(OS(=O)(=O)c2ccc(C)cc2)C2OCOCC2OS(=O)(=O)c2ccc(C)cc2)cc1 (stereo not given)	96.2%	107%	103%	101%	118%	107%	110%	110%	107%	110%
CC[C@H](C)[C@@H]1NC(=O)[C@H]([C@@H](C)O)NC(=O)C(Cc2ccccc2)NC(=O)[C@@H]2CCCN2C(=O)C(C(C)C)NC(=O)C(Cc2ccccc2)NC(=O)CNC(=O)[C@@H]2CCCN2C1=O (stereo not given in full)	20.1%	7.56% (active)	68.3%	89.9%	60%	78.4%	63.6%	57.6%	59.2%	64.5%
Cc1cccc(-n2c(C)nc3ccc(NC(=O)NCCCl)cc3c2=O)c1	95.9%	97.6%	107%	107%	107%	102%	102%	105%	99.4%	95.5%
CCN1C(=O)N(CC)C2C1NN=c1s/c(=C\c3cccc(F)c3)c(=O)n12 (stereo not given)	4.36% (active)	-0.526% (active)	21.2%	55.6%	44.1%	72.3%	29.9%	-2.21% (active)	17.9%	5.73% (active)
CC(=O)Nc1ccc(S(=O)(=O)N2C(=O)CCC2C(=O)Nc2ccccc2)cc1 (stereo not given)	28%	26.7%	40.4%	58.4%	39.9%	57.5%	28.9%	28.1%	63.1%	41.5%
COc1cc(OC)c(C(=O)/C=C/c2cccc(C#N)c2)c(OC)c1	3.17% (active)	1.52% (active)	7.46% (active)	40.1%	18.1%	0.849% (active)	9.48% (active)	9.13% (active)	17.6%	14.8%
Nc1nc(Cl)c2c(ncn2Cc2ccc(CCl)cc2)n1	83.2%	33.8%	49.4%	109%	96.1%	103%	76.5%	68.3%	94.1%	98.4%
CCCS(=O)(=O)c1nc(NC2CC2)cc(-c2ccc3c(ccn3C3CC(C)(C)NC(C)(C)C3)c2)n1	-14.5% (active)	-32.6% (active)	-52.8% (active)	-15.2% (active)	-70.6% (active)	92.6%	-51% (active)	-89.4% (active)	-11.4% (active)	41.5%
COc1ccc(Cn2cc(COc3cc(/C=C/C(=O)c4cc(OC)c(OC)c(OC)c4)ccc3OC)nn2)cc1	5.65% (active)	-2.32% (active)	46.6%	81.3%	51%	72%	88.8%	54.3%	83.3%	46.2%
Nc1c(C(=O)Nc2cccc(Cl)c2Cl)sc2nc3c(cc12)C(=O)CCC3	95.6%	102%	114%	99.1%	104%	24.2%	72.8%	95.6%	88.2%	73.4%
C/C(=N\NC(=O)CC#N)c1cc2cc(Cl)ccc2o1	84.8%	90.2%	109%	105%	91.5%	98.8%	96.8%	102%	14.9%	110%
COc1cc(NC(=O)c2cc3ccccc3nc2Nc2ccc(F)cc2)cc(OC)c1OC	35.7%	29.8%	43.3%	68.8%	47.7%	72.8%	54.5%	36.2%	75.5%	39.7%
O=S(=O)(NCCCNc1cc(-c2cn(-c3ccccc3)nc2-c2cccc(O)c2)ccn1)c1cccc(F)c1	35%	32%	39.8%	68.3%	50.2%	72%	53.8%	65.6%	41.7%	49.3%
COc1cc(-c2csc(NC(=O)Nc3ccc(Cl)cc3Cl)n2)cc(OC)c1OC	23.1%	30%	45.4%	75.8%	55.5%	55.5%	51.7%	20.5%	34.5%	9.75% (active)
CC(C)(C)OC(=O)N1C/C(=C\c2cccs2)C(=O)/C(=C/c2cccs2)C1	55.5%	55.4%	87.8%	109%	82.2%	90.1%	83%	104%	93.3%	96.3%
CC1CCN(C(=O)CSc2nc3sc4c(c3c(=O)[nH]2)CCCC4)CC1	85.5%	82.4%	102%	102%	108%	103%	87.7%	116%	113%	109%
O=S=Nc1ccc([N+](=O)[O-])cc1	90.3%	102%	104%	87.2%	101%	103%	103%	98.3%	95%	99.4%
COc1ccc(/C=C/C(=O)c2cccc(B(O)O)c2)cc1O	6.45% (active)	5.96% (active)	60.1%	88.4%	73.9%	58.1%	18.2%	-6.95% (active)	32.9%	48.9%
Cc1ccnc2nc(C(=O)OCC(=O)Nc3ccc(-c4ccccc4)cc3)nn12	53.3%	98.1%	102%	96%	95%	116%	-5.67% (active)	112%	125%	98.3%
COC(=O)CC/C(C)=N\Nc1ccc([N+](=O)[O-])cc1	34.6%	51.8%	59.1%	79.4%	76.3%	62.5%	74.2%	88.3%	81.7%	78%
CC/C=C\C[C@H]1C/C=C2/C(=O)C(Cl)=C[C@@H]2C/C=C\CCCC(=O)O1	-2.48% (active)	-14.1% (active)	3.57% (active)	-25% (active)	-37.8% (active)	-6.42% (active)	-41.7% (active)	-96.1% (active)	17.6%	6.27% (active)
